# AID504770: growth inhibitors of E. coli YBA685 in a screen for V. cholerae RctB (chromosome II replication) inhibitors; E. coli YBA685 rctB-dependent plasmid, OD600 growth, 3 h; active compounds read low; AID 504770; z-score (test concentration not listed); hit rate 0.27% among 130,000; in the data active means z-score below about -2, passing the limit was not always enough
# CapD inh: CapD enzyme inhibition. purified CapD enzyme, fluorescence intensity read-out; active compounds read low. z-score (concentration not given with the values). hit rate 0.23% among 140,000. AID 492967; in the data active means z-score mostly below about -2.9, no sharp cut-off; inactive means mostly above about -1.9
# Starred values were filed as active, the others as inactive; . = not tested or not shown. Compounds with a hit are over-represented: about 0.4% of the library has one in this group of screens.
SMILES,AID504770,CapD inh
O=S1(=O)CCC(NC(=S)Nc2ccccn2)C1 (centres undefined),1.1,0.43
C/C(=N/NC(=O)c1c(N)no[n+]1[O-])c1cccs1,-0.2,.
CCOc1ccccc1NC(=O)NCCSCc1ccco1,.,0.02
Cc1cc(C)c(S(=O)(=O)N2CCCCC2)cc1C,-0.1,-0.13
Cc1ccc(N2C(=O)C=CC2=O)cc1,-1.4,.
CCOC(=O)/C(C#N)=N/Nc1ccc(SC(F)F)cc1,0.4,.
CC(C)(C)c1cc(CCCOC(=O)CSCC(=O)OCCCc2cc(C(C)(C)C)c(O)c(C(C)(C)C)c2)cc(C(C)(C)C)c1O,.,0.56
CSc1nc2ccc(NC(=O)c3ccc(S(=O)(=O)N4CCc5ccccc54)cc3)cc2s1,.,-0.31
CC(C(=O)O)N1C(=O)/C(=C\c2ccco2)SC1=S (centres undefined),0.15,-4.9*
CN(C)c1ccc(/C=C2\SC(=O)N(CCN=C3NS(=O)(=O)c4ccccc43)C2=O)cc1,.,0.79
CN(C)C(=O)CSc1ccccc1C(=O)O,0.8,.
O=C(Nc1ccccc1)C(C(F)(F)F)C(F)(F)F,-1.4,-3.6*
O=C(CCN1CCN(Cc2ccc3c(c2)OCO3)CC1)N1N=CCC1(O)C(F)(F)F (centres undefined),-0.7,.
COc1cc(NS(=O)(=O)c2c(C)c(C)c(C)c(C)c2C)cc(C(F)(F)F)c1,.,0.49
COc1ccc(N2C(=O)CC(Sc3nc4ccccc4c(=O)n3CCO)C2=O)cc1 (centres undefined),-2.1*,.
O=C(/C=C/c1ccccc1)N1CCCCC1c1cccnc1 (centres undefined),0.1,-1
CC(C)NC(=O)c1ccc2c(=O)n(Cc3ccco3)c(=S)[nH]c2c1,-0.8,-5.1*
O=C(NC(=O)c1c(F)cccc1F)Nc1ccccc1Oc1ccc(Cl)cc1Cl,.,0.54
O=C1/C(=C/c2ccc([N+](=O)[O-])cc2)C=C(c2ccccc2)N1c1ccc2ccccc2c1,.,-0.21
Cc1ccc(N2C(=O)/C(=C/c3ccc(-c4ccc(Br)cc4)o3)C=C2c2ccccc2)c(Br)c1,.,2.5
CN(C)c1ccc(N/C=C/C(=O)c2ccco2)cc1,0.05,-2.4
Cc1ccc(/C=N/NC(=O)CN(c2c(C)n(C)n(-c3ccccc3)c2=O)S(=O)(=O)c2ccccc2)cc1,.,-0.41
COC(=O)c1ccc2c(=O)[nH]c(COC(=O)c3cccnc3Nc3ccccc3OC)nc2c1,-4*,.
FCc1nc2ccccc2s1,-0.55,0.7
O=S1(=O)CCN(Cc2cccc(C(F)(F)F)c2)CC1,-2.7*,0.15
SMILES,AID504770,CapD inh
NC(CO)C(=O)NNCc1ccc(O)c(O)c1O (centres undefined),0.4,0.07
Cc1c(C(=O)NNc2ncnc3sc4c(c23)CCCC4)oc2ccccc12,-4.2*,.
Cc1ccc([N+](=O)[O-])cc1NC(=O)C(Cc1c[nH]c2ccccc12)NC(=O)OCc1ccccc1 (centres undefined),.,0.06
CCN1C(=O)c2cccc3c(S(=O)(=O)N4CC(C)OC(C)C4)ccc1c23 (centres undefined),1.1,1.6
CCn1c(SCC(=O)c2ccccc2)nnc1-c1ccco1,-0.55,.
CCOC(=O)c1sc2nc(C(F)(F)F)nn2c1C,-2.5*,0.47
COc1ccc(N2CCN(CC(O)COc3ccccc3)CC2)cc1 (centres undefined),-0.1,.
Cc1ccc(N2C(=O)/C(=C\c3ccc(-c4ccccc4C(=O)O)o3)C(=O)NC2=S)cc1,.,3
O=C(O)C(=O)/C=C(\O)c1ccccc1,1.1,-2.2
NC1=CC(=O)c2ccccc2C1=O,-2.4*,-1.6
Cc1cc(C)c2cccnc2c1O,-2.4*,-0.48
c1ccc(CNCCc2c[nH]c3ccccc23)cc1,0.95,-0.15
N#Cc1cnn(-c2ccccc2)c1N,0.1,0.045
O=C(CSCc1c[nH]c2ccccc12)Nc1ccc2ccccc2c1,-0.6,0.32
NC(=NCCCCCCN=C(N)/N=C(\N)Nc1ccc(Cl)cc1)/N=C(\N)Nc1ccc(Cl)cc1,-5*,0.31
COc1ccc(N(C(C)=O)S(=O)(=O)c2ccc(C)cc2)cc1,-0.4,-3.4
COc1cc(OC)cc(C(=O)Oc2cccc(NC3=NS(=O)(=O)c4ccccc43)c2)c1,.,14
CN(C)S(=O)(=O)c1cccc(COC(=O)c2cccnc2SCC(=O)Nc2ccc3c(c2)OCO3)c1,0.5,.
CC(=O)Oc1ccccc1N(C(C)=O)S(=O)(=O)c1ccc(C)cc1,-0.65,-0.39
CC(=O)c1ccc2c(c1)CCO2,.,0.43
CC(=O)Nc1ccc2c(c1)C1C=CCC1C(C(=O)O)N2 (centres undefined),1.4,.
O=C(O)c1cc2c(cn1)[nH]c1ccccc12,-3.5*,67
O=C(c1ccccc1)N(c1ccccn1)c1ccccn1,-0.25,-0.49
CC1=NN(c2ccc(C(=O)OC(C)C)cc2)C(=O)/C1=C\c1cccn1-c1ccc(S(N)(=O)=O)cc1,.,-0.64
Cc1ccc2c(c1)n([O-])c1c([n+]2=O)CCCC1,-0.75,0.14
SMILES,AID504770,CapD inh
CCNC(=O)/C=C/c1ccc(Cl)c(Cl)c1,-0.4,.
O=C1NC(=O)/C(=C\C=C\c2ccccc2)S1,0.5,0.62
CCOc1cc(/C=C2/SC(=S)N(CC(=O)O)C2=O)ccc1OCc1ccccc1,.,-0.77
O=C(Nc1ccccc1)Nc1ccc2snnc2c1,-2.6*,-0.35
O=C(CSc1nnc(-c2ccco2)c(-c2ccco2)n1)Nc1ccc(C(=O)O)cc1,0.7,-11*
O=C(CCCN1C(=O)/C(=C\c2ccco2)SC1=S)Nc1ccc(Cl)cc1,0.8,-1.4
Cc1noc(/C=C/N(C)C)c1S(=O)(=O)N(CCc1ccccc1)Cc1ccccc1,2.4,-4.3*
Cc1cc(=O)oc(C)c1C(=O)NCc1ccccc1,0.3,-3.7*
CC(=O)Nc1ccc(/C=C2/C(=O)N(CCC#N)C=C2C)cc1,0.2,.
CCOC(=O)C1=NN(c2ccc(Br)cc2)C2(S1)c1ccccc1C(c1ccccc1)=NN2c1ccccc1 (centres undefined),.,-0.26
COc1cccc(NC(=O)c2ccc(OC(=S)N3CCC(C)CC3)cc2)c1,-2.8*,-0.21
COC(=O)c1c(N2C(=O)CCC2=O)sc2c1CCCC2,-3.2*,-0.46
Cc1nn(-c2ccccc2)nc1CNS(C)(=O)=O,-0.65,0
CC1CCN(S(=O)(=O)c2ccc(C(=O)Nc3c(C(N)=O)oc4ccccc34)cc2)CC1,1.3,.
COC(CNC(=O)c1ccc2c(=O)n(Cc3ccco3)c(=S)[nH]c2c1)OC,0.25,-0.57
CC1(C)OC(=O)CC1C(=O)O (centres undefined),-0.6,.
CCO/C=C1\SC(=S)N(/N=C/c2cccc(Cl)c2)C1=O,1.2,-4.4*
CC(C)Cn1c(O)c(N=NC(=S)NC(C)C)c2ccccc21,0.55,.
CN(C)[C@@H]1C(=O)C(C(=O)NCN2CCCC2)=C(O)[C@@]2(O)C(=O)C3=C(O)c4c(O)cccc4[C@@](C)(O)C3CC12 (some centres undefined),.,-3.1
C=CCn1c(N)cc(=O)nc1SC(C)C(=O)Nc1ccc(C)cc1 (centres undefined),0.1,-0.045
CN(C)/N=C/c1ccc([N+](=O)[O-])o1,.,-4.4*
CC(=O)/C=C(\O)c1ccc(Cl)cc1,-1.2,.
Cc1ccc(SC#N)c(N)n1,-2.5*,-0.93
O=C(Nc1ccnn1Cc1cccs1)C(Sc1ccccc1)c1ccccc1 (centres undefined),-0.7,.
CC1=C(c2ccccc2)[N+](=O)C(C)(C)N1[O-],-0.6,-1.6
Cn1c(=O)c(=O)n(C)c2cc(S(=O)(=O)CCC(=O)NCc3ccccc3)ccc21,1.6,5.3
O=c1c(=N\O)/c(=N/O)c(=O)c2ccccc12,-5.3*,-1.7
